About 83,000 compounds went through this panel and 20% of them were active in at least one assay; those are over-represented in the sample as a whole.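 Interpretation: 100, growth as untreated; towards 0, rising growth inhibition; 0, no net growth; 0 to -100, cell death. Compounds scoring below 10 were considered active.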 Values without a mark were called inactive. The source made the active and inactive calls.
Tested on: CAKI-1 renal
Assay: NCI-60 one-dose screen, 48 h (100 = growth as untreated, 0 = no growth, -100 = all killed)
Conditions: 10 µM

Row | SMILES | growth
1 | COc1cc(/C=N/NC(=O)c2ccc3nc(-c4ccc(Cl)cc4)[nH]c3c2)cc(OC)c1OC | 2.87% (active)
2 | COc1cnc2c(c1)C(=O)c1c-2n(CCCNCCO)c(=O)c2cc(OC)c(OC)cc12 | 12%
3 | O=C(CSc1nnc(-c2c[nH]c3ccccc23)n1-c1ccccc1)Nc1ccc(C(=O)/C=C/c2cccc([N+](=O)[O-])c2)cc1 | 83.7%
4 | NC1=NC(c2ccccc2Cl)N=C(Nc2nn[nH]n2)N1 (stereo not drawn) | 94.5%
5 | O=C1NC(=NC23CC4CC(CC(C4)C2)C3)N/C1=C\c1ccc2ncccc2n1 | -13.4% (active)
6 | COc1cccc(/C=C2\N=C(C)N(CCc3ccc(S(N)(=O)=O)cc3)C2=O)c1 | 78.8%
7 | CC1(C)[C@@H](NCO)CC[C@]2(C)[C@H]3C(=O)C=C4[C@@H]5C[C@](C)(CO)CC[C@]5(C)CC[C@@]4(C)[C@]3(C)CC[C@@H]12 | 59.1%
8 | CN1CCN(Cc2ccc(NC(=O)c3cncc(C#Cc4cnc5ccc(N[C@H]6CCOC6)nn45)c3)cc2C(F)(F)F)CC1 | -96.7% (active)
9 | N#Cc1c(NC(=O)c2ccc(C(F)(F)F)cc2C(F)(F)F)sc2c1CCC(=O)C2 | -67.6% (active)
10 | CN(CCF)c1ccc(/C=C/C(=O)c2ccc(N)cc2O)cc1 | 60.4%
11 | N#Cc1c(NC(=O)c2cccc(C(F)(F)F)c2)sc2c1CCC(O)=C2 | 44.5%
12 | O=C(CNc1nc(-c2ccccc2)cs1)Nc1cccc([N+](=O)[O-])c1 | -88.9% (active)
13 | CC1(C)CC[C@]2(C(=O)NCCCNCCCCNCCCN)CC[C@]3(C)C(=CC[C@@H]4[C@@]5(C)Cc6c([nH]c7ccccc67)C(C)(C)[C@@H]5CC[C@]43C)[C@H]2C1 | 78%
